Experimental data taken from PubChem BioAssay (NCATS).
Results filed as inconclusive are left out. A number with no mark means an inactive call. Calls come from the whole dose curve; as a rule, active = well fitted curve in the direction sought with a large enough effect; inconclusive = small, poorly fitted or top-dose-only effect, or another doubt; inactive = no such curve, though single readings can be large; an effect the other way counts as inactive or inconclusive.

Each molecule was assayed against Aldehyde dehydrogenase, mitochondrial (Homo sapiens) (UniProt P05091) (assay: qHTS for Inhibitors of the Aldehyde Dehydrogenase Family (ALDH2) Primary screen (AID 2061308;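 note: plate controls were vehicle for no effect and reference inhibitor for full effect; nearly all actives have a fitted effect of over 55% in size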)). Details: ALDH2 enzyme inhibition qHTS, 1536-well; series mostly up to 56 µM; activity change, negative = inhibition: at the top concentration.

SMILES | activity change, negative = inhibition
Cc1nc(NCc2ccccc2)c2nc(-c3ccccc3)n(CCN3CCOCC3)c2n1 | 2.23%
O=C(Nc1ccc(-c2ccccc2)cc1)Nc1nnc(-c2ccncc2)s1 | -2.25%
CCc1nn2c(=O)cc(N3C(C)CNCC3C)nc2s1 (stereo not drawn) | 1.07%
O=[S+]([O-])(/C=C/c1nc(Nc2cc(F)cc(F)c2)c2ncn(CC(F)F)c2n1)c1ccccc1 | 4.14%
CC(C)c1cc(C(C)C)c(S(=O)(=O)Nc2cccc3cccnc23)c(C(C)C)c1 | 9.84%
CC1=C(C(=O)NCc2ccccc2)C(c2ccccc2Br)N=C(Nc2nc3ccccc3o2)N1 (stereo not drawn) | -8.27%
CCCCNc1nc(C)nc2c1nc(-c1ccccc1)n2CCN1CCCCC1 | 12.1%
O=C(OCC#CCSc1nnc(-c2ccc3ccccc3c2)o1)c1ccc(F)cc1 | 2.29%
O=S(=O)(c1ccc2nc(Cl)c(Cl)nc2c1)N1CCN(S(=O)(=O)c2c(F)cccc2F)CC1 | -1.77%
CCc1ccccc1-c1nc(NCc2ccc(-c3cccnc3)cc2)c2ccccc2n1 | -12.1%
Cc1ccc2oc(NC3=NC(c4[nH]ncc4Cl)C4=C(CCCC4=O)N3)nc2c1 (stereo not drawn) | 16.1%
CC(=O)Nc1sc2c(c1C(=O)O)CCNC2 | -2.07%
Fc1cc(Nc2nc(-c3ccncc3)nc3ccccc23)ccc1-c1cn[nH]c1 | 1.99%
COc1cc(O)c(C(CC(=O)N2CC(C)OC(C)C2)c2ccc3c(c2)OCO3)c(OC)c1 (stereo not drawn) | 0.152%
CCc1ccc2oc(=O)cc(CN3CCN(c4ccccc4F)CC3)c2c1 | 5.6%
Cc1cccc(CNc2ncnc3ccc(-c4ccoc4)cc23)c1 | -11%
CN(C)CCCN1CCCN(C(=O)c2cccc(-c3cc(O)c4ncccc4c3)c2)C1 | 3.94%
O=S(=O)(c1ccc2c(c1)OCCO2)N1CCN(S(=O)(=O)c2c(F)cc(F)cc2F)CC1 | 3.37%
O=C(CCc1ccccc1Br)NCCc1nc2ccccc2[nH]1 | 12.3%
COc1ccc([S+](=O)([O-])Nc2ccc(-c3nc4ccccc4[nH]3)cc2)cc1OC | -1.39%
O=C(Nc1ncc(Cc2cccc(C(F)(F)F)c2)s1)c1ccc(-c2cccc([N+](=O)[O-])c2)o1 | -19.5%
CC(C)(C)CNc1ncnc2ccc(-c3ccc(C(=O)O)o3)cc12 | -6.27%
COc1ccc(OC)c(C2=Nn3c(nnc3-c3cccc(OC)c3OC)SC2)c1 | 2.17%

These molecules were tested against Retinaldehyde dehydrogenase 3 (Homo sapiens) (UniProt P47895) (assay: qHTS for Inhibitors of the Aldehyde Dehydrogenase Family (ALDH1A3) Primary screen (AID 2061315;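 note: plate controls were DMSO vehicle for no effect and reference inhibitor for full effect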)). Details: ALDH inhibition qHTS; series mostly up to 56 µM; activity change, negative = inhibition: at the top concentration.

SMILES | activity change, negative = inhibition
CC(C)CCn1c(CN2CCN(C(=O)C(C)C)CC2)nc2c1c(=O)n(C)c(=O)n2C | -11.5%
O=C(OCC#CCSc1nnc(-c2ccc(F)cc2)o1)c1ccc(F)cc1 | -5.68%
CC(=O)c1cccc(NC(=O)Nc2nnc(-c3ccncc3)s2)c1 | -1.67%
Cc1cc2c(s1)c1cnn(Cc3cc(F)ccc3C)c(=O)c1n2C | 0.747%
COc1cccc(-c2nc3cc(NC(=O)c4ccc(C)c([N+](=O)[O-])c4)ccc3o2)c1 | -0.715%
CC(=O)c1ccc(O[C@@H]2O[C@H](CO)[C@@H](O)[C@H](O)[C@H]2O)cc1 | 6.41%
Cc1ccc(NC(=O)c2ccc(-c3nc4ccccc4[nH]3)cc2)cc1Br | 3.23%
FC(F)(F)c1cccc(N2CCN(C(=S)Nc3ncnc4ccccc34)CC2)c1 | 17.5%
Clc1ccc2ncc(-c3cccc(NC4CCNC4)n3)n2c1 (stereo not drawn) | -11.6%
FC(F)(F)c1cccc(-c2nc(NCc3ccc(-c4cccnc4)cc3)c3ccccc3n2)c1 | -12.6%
N=c1c2c(ncn1CCN1CCOCC1)Oc1ccc3ccccc3c1C2c1ccccc1 (stereo not drawn) | 1.6%
Cc1ccc(OCCn2c(CCNC(=O)c3ccc(C(F)(F)F)cc3)nc3ccccc32)cc1 | -13%
CCC(C)/C=C(C)/C=C/C1=CC2=CC(=O)C(C)(O)C(OC(C)=O)C2CO1 (stereo not drawn) | -10.7%
C/C(=C\c1ccsc1)C1Nc2cccc3cccc(c23)N1 | -11.6%
Cc1ccc(NS(=O)(=O)c2ccc3c(c2)CCC(=O)N3)cc1 | 1.92%
COc1ccc(CNc2nc(-c3ccccc3C(F)(F)F)nc3ccccc23)cc1 | -13.5%
Cc1ccc(N[S+](=O)([O-])c2cc3c(cc2Cl)CCC(=O)N3)cc1Br | -1.1%
Cc1nc(NCc2ccccc2)c2nc(-c3ccccc3)n(CCN3CCOCC3)c2n1 | -2.49%
O=C(Nc1ccc(-c2ccccc2)cc1)Nc1nnc(-c2ccncc2)s1 | 7.76%
CCc1nn2c(=O)cc(N3C(C)CNCC3C)nc2s1 (stereo not drawn) | 17.9%

SMILES | activity change, negative = inhibition
O=[S+]([O-])(/C=C/c1nc(Nc2cc(F)cc(F)c2)c2ncn(CC(F)F)c2n1)c1ccccc1 | -1.02%
CC(C)c1cc(C(C)C)c(S(=O)(=O)Nc2cccc3cccnc23)c(C(C)C)c1 | 15.2%
CC1=C(C(=O)NCc2ccccc2)C(c2ccccc2Br)N=C(Nc2nc3ccccc3o2)N1 (stereo not drawn) | 3.16%
CCCCNc1nc(C)nc2c1nc(-c1ccccc1)n2CCN1CCCCC1 | 7.39%
O=C(OCC#CCSc1nnc(-c2ccc3ccccc3c2)o1)c1ccc(F)cc1 | 1.04%
O=S(=O)(c1ccc2nc(Cl)c(Cl)nc2c1)N1CCN(S(=O)(=O)c2c(F)cccc2F)CC1 | 0.846%
CCc1ccccc1-c1nc(NCc2ccc(-c3cccnc3)cc2)c2ccccc2n1 | -20.2%
Cc1ccc2oc(NC3=NC(c4[nH]ncc4Cl)C4=C(CCCC4=O)N3)nc2c1 (stereo not drawn) | 0.927%
CC(=O)Nc1sc2c(c1C(=O)O)CCNC2 | -14.6%
Fc1cc(Nc2nc(-c3ccncc3)nc3ccccc23)ccc1-c1cn[nH]c1 | 7.78%
COc1cc(O)c(C(CC(=O)N2CC(C)OC(C)C2)c2ccc3c(c2)OCO3)c(OC)c1 (stereo not drawn) | -4.95%
CCc1ccc2oc(=O)cc(CN3CCN(c4ccccc4F)CC3)c2c1 | -2.35%
Cc1cccc(CNc2ncnc3ccc(-c4ccoc4)cc23)c1 | 0.71%
CN(C)CCCN1CCCN(C(=O)c2cccc(-c3cc(O)c4ncccc4c3)c2)C1 | 9.77%
O=S(=O)(c1ccc2c(c1)OCCO2)N1CCN(S(=O)(=O)c2c(F)cc(F)cc2F)CC1 | -4.88%
O=C(CCc1ccccc1Br)NCCc1nc2ccccc2[nH]1 | 7.7%
COc1ccc([S+](=O)([O-])Nc2ccc(-c3nc4ccccc4[nH]3)cc2)cc1OC | 10.5%
O=C(Nc1ncc(Cc2cccc(C(F)(F)F)c2)s1)c1ccc(-c2cccc([N+](=O)[O-])c2)o1 | 7.87%
CC(C)(C)CNc1ncnc2ccc(-c3ccc(C(=O)O)o3)cc12 | -5.19%
COc1ccc(OC)c(C2=Nn3c(nnc3-c3cccc(OC)c3OC)SC2)c1 | 20.3%
